From PubChem BioAssay
D2 ag-1 – agonists of human D2 dopamine receptor; P14416; HEK293 T-REx D2 cells, calcium flux agonist mode; activation, % at 2 µM; 0.53% of 340,000 active;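 active = activation over 3 SD above normal in the single-dose calcium agonist read, cut at about 30% in these data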; note: 0% is about no effect
Target sequence (P14416 whole entry, looked up): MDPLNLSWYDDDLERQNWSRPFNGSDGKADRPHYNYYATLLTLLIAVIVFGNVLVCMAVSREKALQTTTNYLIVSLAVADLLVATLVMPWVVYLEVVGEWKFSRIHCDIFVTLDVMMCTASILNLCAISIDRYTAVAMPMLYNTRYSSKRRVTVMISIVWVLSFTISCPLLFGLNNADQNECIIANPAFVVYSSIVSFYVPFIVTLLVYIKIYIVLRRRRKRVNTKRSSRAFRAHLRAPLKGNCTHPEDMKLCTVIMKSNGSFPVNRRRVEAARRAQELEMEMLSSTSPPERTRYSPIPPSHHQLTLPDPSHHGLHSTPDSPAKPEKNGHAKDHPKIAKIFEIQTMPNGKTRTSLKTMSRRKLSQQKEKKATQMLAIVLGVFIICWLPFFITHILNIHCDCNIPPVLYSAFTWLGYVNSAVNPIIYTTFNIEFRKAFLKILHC
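Tetracycline-induced HEK293 T-REx cells with force-coupled D2 receptor, plated overnight at 30 C, loaded with no-wash calcium dye. After a 10 s baseline, compound was pin-added and calcium flux read kinetically for 180 s; calcium rises flagged agonists.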
D2 ag-2 – agonists of human D2 dopamine receptor (beta-arrestin) | DiscoveRx PathHunter D2 beta-arrestin, luminescence, 90 min; 100% = 57 uM dopamine signal | activation, % (no concentration beside the values) | 0.084% of 360,000 active; in the data active = activation above about 40%; inconclusive = between about 15% and that limit
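Agonist mode: compounds alone added to overnight-plated D2 PathHunter cells for 90 min at 37 C, with 57 uM final dopamine (EC100) defining full response. Beta-arrestin recruitment detected by chemiluminescent reagent, read after 1 h at ambient temperature.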
D2 PAM-1 – potentiates the human D2 dopamine receptor allosterically. P14416. DiscoveRx D2 beta-arrestin cells, luminescence, 90 min; 100% = 57 uM dopamine signal. potentiation, % (concentration not given with the values). 0.23% of 360,000 active. AID 624464; in the data active = potentiation above about 50%; inconclusive = mostly about 30% to 49%
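PathHunter D2 cells, attached overnight at 37 deg C, received compound in DMSO plus dopamine at EC20 (50 nM final) for 90 min at 37 deg C. Beta-arrestin recruitment was read as luminescence after 1 h with detection reagent at ambient temperature.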
D2 PAM-2 – positively modulates the human D2 dopamine receptor allosterically. AID 485347. P14416. 0.34% of 340,000 active. potentiation, % at 10 µM. HEK293 T-REx D2, calcium flux, EC20 dopamine potentiation;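 active = potentiation over 3 SD above the plate norm, cut at about 30% in these data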; note: 0% is about no effect
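Using a no-wash calcium dye in inducible, force-coupled HEK293 Trex cells expressing D2, we tracked fluorescence each second for 180 s after compound, then for 180 s after EC20 dopamine to detect augmented signalling.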
D2 antag – antagonizes the human D2 dopamine receptor. 2% of 340,000 active. HEK293 TREx D2 cells, calcium flux, dopamine EC80. AID 485344. P14416. inhibition, % at 10 µM; in the data active = inhibition above about 30%; inactive = below that, where a call was filed; note: 0% is about no effect
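Read-out: kinetic calcium fluorescence (1 cycle/s) in inducible HEK293 T-REx D2 cells after an EC80 dopamine addition that followed 180 s compound preincubation. Loss of the dopamine response indicates antagonism.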
Active calls of the source: *; u = inconclusive; x = not tested or not shown; ! = not active in a repeat. The list is not random: actives were taken first. Their share in the collection is about 2.4%.

SMILES	D2 ag-1	D2 ag-2	D2 PAM-1	D2 PAM-2	D2 antag
COc1ccc(CN2C3CCC2CC(NC(=O)c2cccc(F)c2)C3)cc1 (configuration not stated)	0	0	-2	-26	81*
CC1(c2ccccc2Cl)NC(=O)N(CC(=O)Nc2ccc(N3CCCCC3)cc2)C1=O (configuration not stated)	1	-3	1	-8	35*
COc1cc(N)ccc1NC(=O)c1cccs1	0	9	79*	9	11
Cc1ccc(C(=O)O/N=C(\N)c2ccc(Br)cc2)cc1	1	u	28	-22	34*
FC(F)(F)c1ccnc(N2CCN(Cc3cnc(-c4ccccc4)[nH]3)CC2)c1	0	1	-20	-24	90*
c1ccc(-c2nnc3n2N=C(c2ccc4c(c2)OCO4)CS3)nc1	-1	-3	-23	-12	-3
O=C(c1ccc(Br)o1)N1CCC(Cc2ccccc2)CC1	-1	-4	-14	8	49*
Cn1cccc1-c1cc(C(=O)N/N=C/c2ccc(Cl)cc2)[nH]n1	-1	3	-8	-20	35*
NC(=O)c1c(NC(=O)Cc2ccccc2)sc2c1CCN(Cc1ccccc1)C2	1	3	-11	-18	47*
CCN(CC)c1ccc(NC(=O)c2cccn2-c2nnc(N3CCCCC3)s2)c(C)c1	10	x	x	-7	x
Cc1ccccc1-c1nnc(SCC(=O)Nc2cccnc2Cl)o1	x	0	-6	x	x
Cc1cccc(C(c2sc3nc(-c4ccco4)nn3c2O)N2CCOCC2)c1 (configuration not stated)	1	x	x	9	x
O=C(OCn1nnc2ccccc2c1=O)C1CCN(S(=O)(=O)c2cccs2)CC1	-1	-4	-3	74*	-11
O=C1C=C(c2cc3ccccc3s2)C[C@@H](c2ccc(Cl)cc2)C1	x	-4	-4	x	x
COc1cc(C(=O)OC(C)CN2CCOCC2)cc(OC)c1OC (configuration not stated)	-1	-1	-13	1	40*!
COc1ccc(N(C(=O)CNC(=O)c2ccco2)C(C(=O)NC2CCCCC2)c2cccnc2)cc1 (configuration not stated)	1	2	0	20	38*
Cc1oc2c(c(C)cc3oc(=O)c(CC(=O)NCc4ccc(F)cc4)c(C)c32)c1C	x	x	x	0	x
COCCN(C(=O)c1ccccc1)c1nnc(-c2cccnc2)s1	0	-3	-1	8	48*
O=C1CSC(c2cccnc2)N1CCc1ccccn1 (configuration not stated)	-2	-5	-10	-3	55*
COC(=O)c1ccccc1NC(=O)C1CCCN(C(=O)c2cnn(-c3ccc(F)cc3)c2-n2cccc2)C1 (configuration not stated)	-1	x	x	-4	x
CN(C)C(CNC(=S)Nc1cccc(Cl)c1)c1ccccc1 (configuration not stated)	0	-6	-18	x	55*
O=S(=O)(NCCc1nnc2ccc(SCc3cccnc3)nn12)c1ccccc1	0	-3	-5	32*	-9
Cc1ccc(NC(=O)c2c(C)oc3ncn(CC(C)C)c(=O)c23)nc1	0	x	x	x	x
CC(C)C(=O)NC(=S)Nc1ccc(S(=O)(=O)Nc2nccs2)cc1	1	1	-4	-5	39*
CCOc1ccc(S(=O)(=O)Nc2cccc(C(=O)N3CCN(c4ccccc4O)CC3)c2)cc1	5	5	2	6	-7
SMILES	D2 ag-1	D2 ag-2	D2 PAM-1	D2 PAM-2	D2 antag
CCCCN(CC)Cc1c(O)ccc2c(-c3ccccc3)cc(=O)oc12	-1	-3	-35	-26	-10
COc1cc(C2CC(=O)Nc3c2c(C)nn3-c2nncc(-c3ccccc3)n2)cc(OC)c1OC (configuration not stated)	2	x	x	-8	x
O=C(NCC1CCCO1)c1cc(S(=O)(=O)N2CCOCC2)ccc1Cl (configuration not stated)	0	-4	-12	-3	-15
Cc1cc(NC(=O)c2ccc(Cn3cc([N+](=O)[O-])cn3)o2)no1	x	-1	-5	x	x
Cc1nnc(SCC(=O)NCCN2C(=O)CSC2=O)n1-c1ccccc1	0	0	4	5	47*
Cc1ccccc1C(=O)NC(CC(C)C)C(=O)N1CCN(c2ccccc2)CC1 (configuration not stated)	0	0	-9	31*	-3
CCOc1ccc(N/C=C/C(=O)c2ccc(OC)cc2)cc1	0	-2	-3	1	2
CCSc1nc2c([nH]c3ccccc32)c(=O)n1-c1ccc(OC)cc1	1	x	x	-5	x
COc1ccc(C(=O)NNC(=O)COc2ccc(Cl)cc2C)cc1S(=O)(=O)N1CCOCC1	0	-2	-12	-2	33*
COc1ccccc1NC(=O)Nc1ccc(-n2ccc(C(F)(F)F)n2)cc1	1	1	-14	-14	71*
CCc1ccc2c(c1)c(=O)c(C(=O)c1ccc(C)cc1)cn2CC(=O)Nc1ccc2c(c1)OCCO2	0	x	x	-19	x
Cc1cc(C)c(S(=O)(=O)N2CCN(c3ccc([N+](=O)[O-])c(NCc4ccco4)c3)CC2)c(C)c1	-1	0	-14	0	-2
Cc1onc(-c2c(Cl)cccc2Cl)c1CO/N=C(\C#N)c1c(Cl)cccc1Cl	1	-4	-4	-3	30*
CCCN1C2CCCC1CC(NC(=S)Nc1ccc(OC)cc1)C2 (configuration not stated)	0	-19	-7	-4	-10
CC1(C)CCN2CCC(C)(C)c3c(O)ccc1c32	34*	4	2	4	-2
CC(C)(C)OC(=O)NCCCCCc1nnc(SCc2ccccc2)o1	-1	3	-11	1	36*
CC(C)NC(=O)N1CCN(S(=O)(=O)c2ccc3c(ccn3C)c2)CC1	1	x	x	-2	x
CC1C(=O)N2CCCc3cc(S(=O)(=O)NCCc4ccccc4)cc1c32 (configuration not stated)	0	-4	-3	43*	0
COc1ccc(C2CC(=O)c3cc(-c4nc(-c5cccc([N+](=O)[O-])c5)cs4)c(=O)n(-c4ccc(C)c(C)c4)c3C2)cc1 (configuration not stated)	1	x	x	-7	x
COc1ccc(CCNC(=O)C2COc3ccccc3C2)cc1OC (configuration not stated)	0	x	x	-7	x
O=C1CSC(c2cccc([N+](=O)[O-])c2)N1Cc1ccccc1 (configuration not stated)	-1	7	-3	-10	30*
COc1cc(SC)ccc1C(=O)N1CCn2c3c(c4cc(C)ccc42)CCCC31 (configuration not stated)	1	x	x	x	x
CC(=O)c1cccc(OCC(O)CN2CCN(S(=O)(=O)c3c(F)cccc3F)CC2)c1 (configuration not stated)	1	-4	-7	4	-7
COc1ccc(OC)c(CNC(=O)Cc2ccc(NC(=O)N3CCSc4ncccc43)cc2)c1	0	x	x	3	x
COc1cc(/C=N/N2C(=O)CSC2=S)cc(Br)c1O	11	-1	0	-4	44*
CCc1nn(C(CC)C(=O)NCCCN2CC(C)CC(C)C2)c(=O)c2cc3oc(C)cc3n12 (configuration not stated)	0	-4	-35	-33	64*
Cc1ccc(S(=O)(=O)Cc2nc(-c3ccc(C(=O)NCc4ccccc4)cc3)oc2C)cc1	0	x	x	-8	x
Cc1ccc(C(=O)Nc2cccc3[nH]c(C(F)(F)F)nc23)cc1	1	3	-9	2	34*
